Data as given in PubChem BioAssay (NCI).
Compounds without any hit were thinned out: in the full panel of roughly 79,000, 15% have a hit. A number with no mark means an inactive call. Calls of active or inactive are those of the source. Cut-off read from the data, not from the text of the source: active = growth inhibition above about 70%; inactive = the rest.

Assays:
[1] = NCI Yeast Anticancer Drug Screen. Data for the rad50 strain (AID 155);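 note: 0% = growth of vehicle-only cultures of the same strain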; conditions: S. cerevisiae rad50 strain growth inhibition, hits give high values
Method in brief: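 Readout: growth inhibition relative to vehicle-treated cultures. Compound exposure was carried out in a genetically defined yeast strain deficient in DNA damage repair.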

[2] = NCI Yeast Anticancer Drug Screen. Data for the mec2-1 strain (AID 157); conditions: S. cerevisiae mec2-1 strain, hits give high values
Method in brief: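 Using mec2-1 yeast: add compound, measure growth, express inhibition versus vehicle-treated cultures.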

[3] = NCI Yeast Anticancer Drug Screen. Data for the sgs1 mgt1 strain (AID 161);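 note: 0% = growth of cultures given vehicle only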; conditions: S. cerevisiae sgs1 mgt1 strain, hits give high values
Method in brief: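 Compounds are added to genetically altered yeast, and growth is compared with cultures given vehicle alone to give percent inhibition.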

[4] = NCI Yeast Anticancer Drug Screen. Data for the cln2 rad14 strain (AID 165);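 note: 0% = growth equal to vehicle treated cultures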; conditions: S. cerevisiae cln2 rad14 strain, hits give high values
Method in brief: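 Yeast strain cln2 rad14, bearing defects in cell cycle control and DNA repair, serves as the test system; values reflect growth inhibition compared with vehicle.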

[5] = NCI Yeast Anticancer Drug Screen. Data for the bub3 strain (AID 167); conditions: S. cerevisiae bub3 mutant strain, hits give high values
Method in brief: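 Readout: yeast growth inhibition, expressed relative to vehicle-only wells. The test organism is a mutant strain from a panel with lesions in DNA repair or checkpoint genes.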

[6] = NCI Yeast Anticancer Drug Screen. Data for the mlh1 rad18 strain (AID 175); conditions: S. cerevisiae mlh1 rad18 strain growth inhibition, hits give high values
Method in brief: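 Steps: expose repair-defective yeast to compound; measure growth; express inhibition against vehicle-treated controls.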

[7] = at 5.0 µM (retest, dose inferred, filed as 0.5)
[8] = at 50.0 µM (retest, dose inferred, filed as 5.0)

| SMILES | growth inhibition [1, 7] | growth inhibition [1, 8] | growth inhibition ([1]; at 50.0 µM) | growth inhibition [2, 7] | growth inhibition [2, 8] | growth inhibition ([2]; at 50.0 µM) | growth inhibition [3, 7] | growth inhibition [3, 8] | growth inhibition ([3]; at 50.0 µM) | growth inhibition [4, 7] | growth inhibition [4, 8] | growth inhibition ([4]; at 50.0 µM) | growth inhibition [5, 7] | growth inhibition [5, 8] | growth inhibition ([5]; at 50.0 µM) | growth inhibition [6, 7] | growth inhibition [6, 8] | growth inhibition ([6]; at 50.0 µM) |
| --- | --- | --- | --- | --- | --- | --- | --- | --- | --- | --- | --- | --- | --- | --- | --- | --- | --- | --- |
| Cc1ccc(C#CCN2CCCCC2)cn1 | -142% | -82% | 4.45% | -77% | -47% | 11.1% | -64% | -22% | 22.8% | -60% | -46% | 69.2% | -66% | -54% | -0.5% | -138% | -87% | 11.7% |
| Cc1cc(N(CCCl)CCCl)ccc1CN1CCCN(Cc2ccc(N(CCCl)CCCl)cc2C)C1c1ccc(N(CCCl)CCCl)cc1C | 4% | 98% (active) | 98% (active) | -2% | 99% (active) | 98% (active) | 2% | 99% (active) | 98.8% (active) | 1% | 98% (active) | 87% (active) | 7% | 99% (active) | 97.7% (active) | 21% | 98% (active) | 98.6% (active) |
| c1ccc2c3ccn4cc5c(cc4c-3nc2c1)CCCC5 | 10% | 97% (active) | 86.9% (active) | 23% | 98% (active) | 86.6% (active) | 22% | 98% (active) | 86.2% (active) | 6% | 96% (active) | 73.2% (active) | 1% | 97% (active) | 87% (active) | 26% | 98% (active) | 85.2% (active) |
| O=C(O)C1(c2ccccc2)OC1c1ccccc1 (stereo not drawn) | 2% | 67% | 47% | 0% | 82% (active) | 81.3% (active) | 3% | 71% (active) | 84.7% (active) | 2% | 80% (active) | 79.8% (active) | -6% | 93% (active) | 64.6% | -1% | 86% (active) | 84.3% (active) |
| C(CCC[Te][Te]CCCCCCOC1CCCCO1)CCOC1CCCCO1 (stereo not drawn) | 6% | 39% | 84.5% (active) | 3% | 17% | 48.5% | 7% | 19% | 67.7% | 3% | 29% | 62.4% | 0% | 30% | 68.7% | 2% | 30% | 90% (active) |
| CCOP(=S)(OCC)OC(c1ccc(Cl)cc1)c1ccc(Cl)cc1 | 3% | -11% | 12.8% | 0% | -7% | 6.2% | 7% | -20% | 0.25% | 6% | -29% | 15.8% | 11% | 18% | 49.6% | -1% | -11% | 11.6% |
| CCC1(O)C(=O)OCc2c1cc1n(c2=O)Cc2cc3ccc(C#N)cc3nc2-1 (stereo not drawn) | 71% (active) | 57% | 51% | 11% | -6% | -20.8% | 11% | -132% | -30.6% | 10% | -5% | -16.7% | -6% | -63% | -4.05% | 10% | -9% | -15.6% |
| COC([CH2][Hg][n]1cnc2c1c(=O)n(C)c(=O)n2C)CN1C(=O)c2ccccc2S1(=O)=O (stereo not drawn) | 9% | 94% (active) | 96.8% (active) | 20% | 84% (active) | 95.3% (active) | -2% | 89% (active) | 87.7% (active) | -11% | 69% | 87.2% (active) | -1% | 89% (active) | 95.1% (active) | -1% | 95% (active) | 97% (active) |
| CC(C)NCC(O)c1ccc(O)c(O)c1.[Pt].c1ccc([PH+](c2ccccc2)c2ccccc2)cc1.c1ccc([PH+](c2ccccc2)c2ccccc2)cc1 | -7% | 99% (active) | 98.7% (active) | -6% | 98% (active) | 98.8% (active) | -8% | 99% (active) | 99% (active) | 11% | 86% (active) | 97.8% (active) | -26% | 98% (active) | 98.8% (active) | 9% | 99% (active) | 98.8% (active) |
| CCCN1CN(c2ccccc2)C2(CCN(CCCC(=O)c3ccc(F)cc3)CC2)C1=O | 11% | 17% | 35.7% | 7% | 14% | -4.4% | -17% | 12% | 60.5% | 6% | 20% | 15.6% |  |  |  | 22% | 30% | 20.4% |
| CCOc1ccc(/C=C/[N+](=O)[O-])cc1[N+](=O)[O-] | 11% | 98% (active) | 95.6% (active) | 7% | 99% (active) | 99.6% (active) | 9% | 99% (active) | 99.5% (active) | 16% | 99% (active) | 99% (active) | 9% | 99% (active) | 99.3% (active) | 12% | 99% (active) | 99.3% (active) |
| O=c1oc2ccccc2c(O)c1C(c1ccc(OCc2ccccc2)cc1)c1c(O)c2ccccc2oc1=O | 16% | 7% | 63.3% | 16% | 51% | 86.3% (active) | -33% | 92% (active) | 65.3% | -3% | 94% (active) | 62.2% |  |  |  | 7% | 23% | 50.9% |
| COc1cc(C(=O)CCN(CCCl)CCCl)cc(OC)c1OC | -1% | 68% | 95.5% (active) | 0% | 67% | 97.3% (active) | 13% | 82% (active) | 97.2% (active) | 0% | 55% | 99.5% (active) | -3% | 82% (active) | 93.2% (active) | 13% | 83% (active) | 97.1% (active) |
| CC(=O)[O][Hg][c]1c(C)c(C)c(C)c(C)c1C | 98% (active) | 97% (active) | 87.5% (active) | 98% (active) | 97% (active) | 90.1% (active) | 99% (active) | 98% (active) | 90.7% (active) | 98% (active) | 98% (active) | 89.8% (active) |  |  |  | 98% (active) | 96% (active) |  |
| CC1=CCC2(C)C3CCC4(C)C(O)CCC4C3CCC2(C)C1 (stereo not drawn) | -17% | 90% (active) | 70.8% (active) | -17% | 95% (active) | 11.9% | -6% | 97% (active) | 63.8% | -6% | 83% (active) | 9.1% | -25% | 94% (active) | 39.5% | -10% | 96% (active) | 58.6% |
| O=C(CCl)Nc1cccc(Cl)c1 | 3% | 80% (active) | 92.4% (active) | 2% | 50% | 89.5% (active) | 1% | 68% | 87.5% (active) | 2% | 33% | 67.8% | 10% | 78% (active) | 94.4% (active) | 2% | 78% (active) | 95% (active) |
| C=Cc1c2ccccc2cc2ccccc12 | 44% | 82% (active) | 86.2% (active) | 42% | 82% (active) | 75.2% (active) | 26% | 31% | 83.3% (active) |  |  |  | 50% | 36% | 81.2% (active) | 34% | 74% (active) | 75% (active) |
